# In PubChem BioAssay (EPA / NIEHS):
# Results filed as inconclusive are left out. Active and inactive are the calls of the source. How the source made its calls, unless noted: active means hit-call score of the fitted dose curve at least 0.9, where 1 is the maximum; inactive means score below 0.9.
# Experiments:
# [1] = ATG_NFI_CIS: Attagene CIS-FACTORIAL HepG2 Assay for human Nuclear Factor I (NFI) (AID 2282989); details: HepG2 cis-regulatory reporter, NFI response element transcription; actives raise or lower the signal
# Summary of the method: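 Multiplexed cis-reporter system in human HepG2 cells reports native TF activity as reporter mRNA induction 24 h post-dose. Fragments labelled with 6-FAM, HpaI-digested and resolved by capillary electrophoresis; activity fitted both directions versus DMSO.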
# [2] = ATG_NF_kB_CIS: Attagene CIS-FACTORIAL HepG2 Assay for human Nuclear Factor Kappa B (NF-kB) (AID 2282991); details: HepG2 Attagene cis-factorial NF-kB reporter mRNA; actives raise or lower the signal
# Summary of the method: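 DMSO served as negative control and baseline for bidirectional curve fitting. Transiently transfected HepG2 cells were dosed for 24 h, then reporter transcripts were measured by RT-PCR with capillary electrophoresis detection.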
# [3] = ATG_NRF2_ARE_CIS: Attagene CIS-FACTORIAL HepG2 Assay for human Nuclear Factor Erythroid 2 Related Factor 2 (NFR2) response to Antioxidant Response Elements (ARE) (AID 2282992); details: HepG2 Attagene ARE/NRF2 reporter, transcription factor activity; actives raise or lower the signal;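 on AC50: reporter mRNA level measured by RT-PCR and capillary electrophoresis fluorescence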
# Summary of the method: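 Cis-factorial assay: transfected HepG2 reporter library, 24 h dosing, mRNA readout via RT-PCR/CE; DMSO-referenced bidirectional analysis.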
# [4] = ATG_Oct_MLP_CIS: Attagene CIS-FACTORIAL HepG2 Assay for human Octamer-Binding Transcription Factor (Oct) (AID 2282993); details: HepG2 Attagene cis-factorial Oct reporter, mRNA; actives raise or lower the signal
# Summary of the method: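 After 24 h compound exposure, transfected HepG2 cells were lysed for total RNA; reporter-specific cDNA was PCR-amplified, fluorescently labelled and sized by capillary electrophoresis. Bidirectional curve fitting used DMSO as baseline.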
# [5] = target: Cellular tumor antigen p53 (Homo sapiens) (UniProt P04637); test: ATG_p53_CIS: Attagene CIS-FACTORIAL HepG2 Assay for human p53 Transcription Factor (AID 2282994); details: HepG2 p53 cis-element reporter, Attagene mRNA; actives raise or lower the signal
# Cellular tumor antigen p53 (Homo sapiens), sequence (P04637 whole entry, looked up): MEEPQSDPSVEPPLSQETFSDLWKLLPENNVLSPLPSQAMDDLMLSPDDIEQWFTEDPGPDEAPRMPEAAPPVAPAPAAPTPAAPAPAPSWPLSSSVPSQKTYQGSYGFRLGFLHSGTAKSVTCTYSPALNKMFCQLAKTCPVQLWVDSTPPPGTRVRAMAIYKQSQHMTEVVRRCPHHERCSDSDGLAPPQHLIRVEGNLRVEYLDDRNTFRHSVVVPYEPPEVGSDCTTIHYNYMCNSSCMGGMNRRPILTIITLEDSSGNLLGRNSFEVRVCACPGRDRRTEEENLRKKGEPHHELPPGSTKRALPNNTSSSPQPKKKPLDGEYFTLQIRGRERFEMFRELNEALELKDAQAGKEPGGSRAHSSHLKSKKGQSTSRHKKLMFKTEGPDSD
# Summary of the method: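 Using HepG2 hepatoma cells carrying cis-acting multiplexed reporters, mRNA induction is detected after a 24 h exposure. Gain- and loss-of-signal responses are fitted relative to DMSO-treated cells.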
# [6] = BSK_3C_TissueFactor: BioMAP Diversity Plus: 3C Assay for Tissue Factor Biomarker Activity (AID 2282997); details: BioMAP 3C HUVEC, tissue factor biomarker readout; actives raise or lower the signal
# Summary of the method: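 Human vascular primary cells (umbilical vein endothelium) received test chemical; Tissue Factor was determined by ELISA at 24 h, and both gain and loss of signal versus DMSO were fitted.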
# [7] = BSK_3C_uPAR: BioMAP Diversity Plus: 3C Assay for Urokinase-type plasminogen activator receptor (uPAR) Biomarker Activity (AID 2282998); details: BioMAP 3C HUVEC, uPAR biomarker ELISA; actives raise or lower the signal
# Summary of the method: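 Values derive from bidirectional curve fitting relative to DMSO, which served as baseline of activity. uPAR was measured by ELISA in human umbilical vein endothelial primary cultures 24 h after compound addition.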
# [8] = BSK_3C_VCAM1: BioMAP Diversity Plus: 3C Assay for Vascular cell adhesion molecule 1 (VCAM1) Biomarker Activity (AID 2282999); details: BioMAP 3C HUVEC, VCAM1 ELISA, cytokine-stimulated; actives raise or lower the signal
# Summary of the method: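 Human umbilical vein endothelial cells were dosed with compound for 24 h, after which cell-surface VCAM-1 was quantified by ELISA. Bidirectional curve fitting used DMSO as negative control and activity baseline.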
# [9] = BSK_4H_Eotaxin3: BioMAP Diversity Plus: 4H Assay for Eotaxin 3 Biomarker Activity (AID 2283000); details: primary human endothelial cells (HUVEC); actives raise or lower the signal;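 on outcome: CCL26 protein level quantified by ELISA in parallel with SRB cytotoxicity check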
# Summary of the method: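 Readout is Eotaxin-3 (CCL26) level by ELISA in primary human umbilical vein endothelial cells harvested 24 h after chemical exposure; activity fitted in both directions against DMSO control.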
# [10] = read-out: Intercellular Adhesion Molecule 1 (ICAM1), ICAM1 (gene 3383); test: BSK_3C_ICAM1: BioMAP Diversity Plus: 3C Assay for Intercellular Adhesion Molecule 1 (ICAM1) Biomarker Activity (AID 2283003); details: primary human endothelial cells (HUVEC); actives raise or lower the signal
# Summary of the method: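 Primary human umbilical vein endothelial cells in the BioMAP 3C system were exposed to chemicals for 24 h, then ICAM-1 was quantified by ELISA. Activity was fitted bidirectionally against the DMSO negative control baseline.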
# [11] = BSK_3C_Proliferation: Cell Proliferation Assessment in the BioMAP Diversity Plus: 3C Assay (AID 2283006); details: primary human endothelial cells (HUVEC);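 on AC50: potency may reflect either rise or fall in cell number versus DMSO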
# Summary of the method: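 Human umbilical vein endothelial cells were grown sub-confluent and exposed to chemical for 48 h, then fixed with 10% TCA and stained with 0.1% sulforhodamine B; absorbance at 560 nm gave relative cell number, fitted bidirectionally against DMSO baseline.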
# [12] = target: Peroxisome proliferator-activated receptor gamma (Homo sapiens) (UniProt P37231); test: ATG_PPARg_TRANS: Attagene TRANS-FACTORIAL HepG2 Assay for human Peroxisome Proliferator-activated Receptor-gamma (PPARg) (AID 2283007; active means hit-call score of the fitted dose curve at least 0.9, where 1 is the maximum)
# Peroxisome proliferator-activated receptor gamma (Homo sapiens), sequence (P37231 whole entry, looked up, the tested form may be a part): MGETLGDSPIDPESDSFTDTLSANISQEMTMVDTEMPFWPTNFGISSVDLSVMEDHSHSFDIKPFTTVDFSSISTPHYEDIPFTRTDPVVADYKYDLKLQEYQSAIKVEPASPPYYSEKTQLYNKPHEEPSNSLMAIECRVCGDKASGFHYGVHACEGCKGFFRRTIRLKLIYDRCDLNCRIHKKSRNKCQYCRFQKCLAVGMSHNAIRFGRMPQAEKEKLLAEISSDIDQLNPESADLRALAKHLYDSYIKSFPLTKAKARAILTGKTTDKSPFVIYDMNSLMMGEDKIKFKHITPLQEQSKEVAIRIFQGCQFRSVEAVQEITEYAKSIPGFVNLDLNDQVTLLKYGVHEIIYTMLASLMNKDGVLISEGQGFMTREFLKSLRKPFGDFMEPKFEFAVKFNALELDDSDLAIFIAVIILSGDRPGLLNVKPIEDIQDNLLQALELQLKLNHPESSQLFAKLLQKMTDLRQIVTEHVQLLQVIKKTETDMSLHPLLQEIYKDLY
# Summary of the method: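 Chimeric NR-Gal4 transactivation is measured in transiently transfected HepG2 cells by reporter mRNA induction at 24 h. Detection uses RT-PCR with fluorescent labelling and capillary electrophoresis; DMSO defines baseline.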
# [13] = target: Nuclear receptor subfamily 1 group I member 2 (Homo sapiens) (UniProt O75469); test: ATG_PXR_TRANS: Attagene TRANS-FACTORIAL HepG2 Assay for human Pregnane X Receptor (PXR) (AID 2283008; active means hit-call score of the fitted dose curve at least 0.9, where 1 is the maximum)
# Nuclear receptor subfamily 1 group I member 2 (Homo sapiens), sequence (O75469 whole entry, looked up, the tested form may be a part): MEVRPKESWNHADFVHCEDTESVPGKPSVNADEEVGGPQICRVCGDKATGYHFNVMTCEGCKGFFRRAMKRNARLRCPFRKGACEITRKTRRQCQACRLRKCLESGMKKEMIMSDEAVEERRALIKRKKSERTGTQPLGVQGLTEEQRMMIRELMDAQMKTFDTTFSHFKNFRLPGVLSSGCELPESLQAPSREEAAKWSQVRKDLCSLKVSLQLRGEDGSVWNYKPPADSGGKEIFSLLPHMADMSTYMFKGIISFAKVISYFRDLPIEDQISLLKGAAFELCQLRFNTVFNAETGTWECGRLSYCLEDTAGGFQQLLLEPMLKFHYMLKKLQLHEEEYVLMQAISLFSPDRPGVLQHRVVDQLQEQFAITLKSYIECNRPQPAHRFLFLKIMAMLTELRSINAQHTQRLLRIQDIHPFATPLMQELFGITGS
# Summary of the method: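 Fluorescence intensity of FAM-labelled, HpaI-digested reporter amplicons, separated by capillary electrophoresis, quantifies induction. HepG2 cells with PXR-Gal4 trans-reporter system were exposed 24 h; DMSO defines baseline.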
# [14] = target: human Peroxisome Proliferator-activated Receptor delta (PPARd), PPARD (gene 5467) (UniProt Q03181); test: ATG_PPARd_TRANS: Attagene TRANS-FACTORIAL HepG2 Assay for human Peroxisome Proliferator-activated Receptor delta (PPARd) (AID 2283002; active means hit-call score of the fitted dose curve at least 0.9, where 1 is the maximum)
# human Peroxisome Proliferator-activated Receptor delta (PPARd), PPARD (gene 5467), sequence (Q03181 whole entry, looked up, the tested form may be a part): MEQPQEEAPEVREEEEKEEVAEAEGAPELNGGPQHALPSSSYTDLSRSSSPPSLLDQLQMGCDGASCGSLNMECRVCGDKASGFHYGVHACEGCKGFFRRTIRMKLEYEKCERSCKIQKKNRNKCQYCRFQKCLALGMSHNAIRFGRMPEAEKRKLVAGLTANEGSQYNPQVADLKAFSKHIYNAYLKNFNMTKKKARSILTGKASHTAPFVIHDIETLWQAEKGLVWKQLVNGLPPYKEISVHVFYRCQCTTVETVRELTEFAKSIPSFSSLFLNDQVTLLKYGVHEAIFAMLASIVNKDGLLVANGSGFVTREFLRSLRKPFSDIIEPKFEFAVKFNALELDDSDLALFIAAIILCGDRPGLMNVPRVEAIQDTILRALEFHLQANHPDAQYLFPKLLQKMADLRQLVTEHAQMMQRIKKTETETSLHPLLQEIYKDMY
# Summary of the method: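 Multiplexed trans-activation format: HepG2 liver cells expressing exogenous NR-Gal4 chimeras and GAL4-UAS reporters were exposed for 24 h. Reporter mRNA was detected by RT-PCR with capillary electrophoresis fluorescence; activity fitted as gain of signal relative to DMSO.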
# [15] = target: human RAR-related Orphan Receptor beta (RORb), RORB (gene 6096) (UniProt Q92753); test: ATG_RORb_TRANS: Attagene TRANS-FACTORIAL HepG2 Assay for human RAR-related Orphan Receptor beta (RORb) (AID 2283010; active means hit-call score of the fitted dose curve at least 0.9, where 1 is the maximum)
# human RAR-related Orphan Receptor beta (RORb), RORB (gene 6096), sequence (Q92753 whole entry, looked up, the tested form may be a part): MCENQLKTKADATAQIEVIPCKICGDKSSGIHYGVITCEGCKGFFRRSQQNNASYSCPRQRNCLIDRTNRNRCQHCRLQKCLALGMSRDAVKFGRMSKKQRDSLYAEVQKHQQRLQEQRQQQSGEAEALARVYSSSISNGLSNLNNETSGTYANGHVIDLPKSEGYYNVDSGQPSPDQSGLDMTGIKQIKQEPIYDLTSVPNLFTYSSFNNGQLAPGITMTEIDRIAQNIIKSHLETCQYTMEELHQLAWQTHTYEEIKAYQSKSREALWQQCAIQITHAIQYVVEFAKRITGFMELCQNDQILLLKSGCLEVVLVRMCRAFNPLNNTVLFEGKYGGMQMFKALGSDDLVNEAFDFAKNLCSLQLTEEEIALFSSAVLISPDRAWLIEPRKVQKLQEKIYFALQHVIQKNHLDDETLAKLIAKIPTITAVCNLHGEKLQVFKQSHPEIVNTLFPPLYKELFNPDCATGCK
# Summary of the method: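 HepG2 cells were transiently transfected with multiplexed GAL4-UAS reporter units expressing chimeric nuclear receptor–GAL4 proteins, then dosed for 24 h. Reporter mRNA was quantified by RT-PCR with fluorescent labelling and capillary electrophoresis; gain of signal was fitted relative to DMSO.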
# [16] = target: human Peroxisome Proliferator-activated Receptor alpha (PPARa), PPARA (gene 5465) (UniProt Q07869); test: ATG_PPARa_TRANS: Attagene TRANS-FACTORIAL HepG2 Assay for human Peroxisome Proliferator-activated Receptor alpha (PPARa) (AID 2283001; active means hit-call score of the fitted dose curve at least 0.9, where 1 is the maximum)
# human Peroxisome Proliferator-activated Receptor alpha (PPARa), PPARA (gene 5465), sequence (Q07869 whole entry, looked up, the tested form may be a part): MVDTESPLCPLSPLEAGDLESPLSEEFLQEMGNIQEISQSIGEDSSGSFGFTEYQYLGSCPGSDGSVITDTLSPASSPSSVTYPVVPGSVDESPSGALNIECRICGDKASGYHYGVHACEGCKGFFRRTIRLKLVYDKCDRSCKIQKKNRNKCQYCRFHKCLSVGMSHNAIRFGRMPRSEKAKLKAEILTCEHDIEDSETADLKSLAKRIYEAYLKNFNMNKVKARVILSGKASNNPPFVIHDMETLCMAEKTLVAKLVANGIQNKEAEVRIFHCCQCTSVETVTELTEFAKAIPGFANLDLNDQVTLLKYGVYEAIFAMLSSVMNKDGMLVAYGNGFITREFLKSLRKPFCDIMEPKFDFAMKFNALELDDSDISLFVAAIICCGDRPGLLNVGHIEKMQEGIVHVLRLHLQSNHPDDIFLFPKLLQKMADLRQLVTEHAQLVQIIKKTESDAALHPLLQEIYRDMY
# Summary of the method: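 HepG2 cells transiently transfected with multiplexed GAL4-UAS reporter units and chimeric NR-Gal4 constructs were dosed for 24 h. Reporter mRNA was measured by RT-PCR with fluorescent labelling and capillary electrophoresis; gain of signal fitted against DMSO.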
smiles,measurement,setting,value
CCCCC(CC)COCCC#N (stereo unspecified),outcome,[1],inactive
same,outcome,[2],inactive
same,outcome,[3],inactive
same,outcome,[4],inactive
same,outcome,[5],inactive
same,outcome,[6],inactive
same,outcome,[7],inactive
same,outcome,[8],inactive
same,outcome,[9],inactive
same,outcome,[10],inactive
same,AC50,[11],20 µM (active)
same,outcome,[12],inactive
same,outcome,[13],inactive
CC(=O)OCCC(C)CC(C)(C)C (stereo unspecified),outcome,[1],inactive
same,outcome,[2],inactive
same,outcome,[3],inactive
same,outcome,[4],inactive
same,outcome,[5],inactive
same,outcome,[6],inactive
same,outcome,[7],inactive
same,outcome,[8],inactive
same,outcome,[9],inactive
same,outcome,[14],inactive
same,outcome,[10],inactive
same,outcome,[11],inactive
same,outcome,[13],inactive
same,outcome,[15],inactive
CC(C)=CCC/C(C)=C/COC=O,outcome,[1],inactive
same,outcome,[2],inactive
same,outcome,[3],inactive
same,outcome,[4],inactive
same,outcome,[5],inactive
same,outcome,[14],inactive
same,outcome,[12],inactive
same,outcome,[13],inactive
CC(C)CCCCCCCOC(=O)c1ccc(C(=O)OCCCCCCCC(C)C)c(C(=O)OCCCCCCCC(C)C)c1,outcome,[1],inactive
same,outcome,[2],inactive
same,outcome,[3],inactive
same,outcome,[4],inactive
same,outcome,[5],inactive
same,outcome,[16],inactive
same,outcome,[12],inactive
same,outcome,[13],inactive
same,outcome,[15],inactive
Nc1cc(Cl)c(O)c(Cl)c1,outcome,[1],inactive
same,AC50,[2],46.8 µM (active)
same,AC50,[3],26.5 µM (active)
same,AC50,[4],100 µM (active)
same,AC50,[5],144 µM (active)
same,outcome,[16],inactive
same,outcome,[14],inactive
same,outcome,[15],inactive
CC(C)C1CCC(O)CC1 (stereo unspecified),outcome,[1],inactive
same,outcome,[3],inactive
same,outcome,[4],inactive
same,outcome,[5],inactive
same,outcome,[13],inactive
CN(CCOc1ccc(CC2SC(=O)NC2=O)cc1)c1ccccn1 (stereo unspecified),outcome,[1],inactive
same,outcome,[2],inactive
same,AC50,[3],15.1 µM (active)
same,outcome,[4],inactive
same,outcome,[5],inactive
same,outcome,[6],inactive
same,AC50,[7],6.93 µM (active)
same,outcome,[8],inactive
same,AC50,[9],3.97 µM (active)
same,outcome,[10],inactive
same,AC50,[11],7.9 µM (active)
same,AC50,[13],5.11 µM (active)
FC1(F)C(F)(F)C(F)(F)C2(F)C(F)(C1(F)F)C(F)(F)C(F)(F)C1(F)C(F)(F)C(F)(F)C(F)(F)C(F)(F)C12F (stereo unspecified),outcome,[1],inactive
same,outcome,[2],inactive
same,outcome,[3],inactive
same,outcome,[4],inactive
same,outcome,[5],inactive
same,outcome,[14],inactive
same,outcome,[13],inactive
CC(C)(C)C(=O)c1ccccc1,outcome,[1],inactive
same,outcome,[2],inactive
same,outcome,[3],inactive
same,outcome,[4],inactive
same,outcome,[5],inactive
same,outcome,[16],inactive
same,outcome,[14],inactive
same,outcome,[13],inactive
same,outcome,[15],inactive
Nc1ccc(S(N)(=O)=O)cc1,outcome,[1],inactive
same,outcome,[3],inactive
same,outcome,[4],inactive
same,outcome,[5],inactive
same,outcome,[16],inactive
same,outcome,[13],inactive
